In the library only some 1.6% were active in any assay of this set; here they are far more common.
KCNQ2 block: KCNQ2 (rat) channel inhibition. AID 2156. actives 1.1% (n = 310,000). CHO-K1 KCNQ2, FluxOR thallium flux, 20 min; active compounds read low. O88943. B-score at 10 µM;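 active = fluorescence ratio B-score at most minus 3 library SDs, with starting brightness B-score within 2 library SDs, cut at about -5.5 in these data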
KCNQ2 pot: KCNQ2 (rat) channel potentiation; actives 0.54% (n = 310,000); AID 2239; CHO-K1 KCNQ2, FluxOR thallium flux fluorescence; active compounds read high; B-score at 10 µM;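 active = fluorescence ratio B-score at least 3 SD of library B-scores, with initial fluorescence B-score within 3 of them, cut at about 5.3 in these data; same plate scores as AID 2156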;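 also: B-score of peak minus minimum over baseline fluorescence ratio after K+ and Tl+ stimulus; positive B-score means potentiation of KCNQ2 with more thallium influx and brighter signal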
Kir21 confirm: confirmation of mouse Kir2.1 potassium channel inhibitors. shares compounds with KCNQ2 pot. Kir2.1-expressing cells, FluxOR thallium flux fluorescence; active compounds read low. Tl flux remaining, % of negative control (active compounds read low), % at 10 µM. actives 41% (n = 2,300). AID 2032;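 active = Primary-screen hit whose thallium flux fell at least 3 control SD below untreated wells in both duplicates, with normal baseline fluorescence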;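 also: 0% = blank wells without stimulus and 100% = stimulated no-compound controls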
Target sequence (P35561 whole entry, looked up): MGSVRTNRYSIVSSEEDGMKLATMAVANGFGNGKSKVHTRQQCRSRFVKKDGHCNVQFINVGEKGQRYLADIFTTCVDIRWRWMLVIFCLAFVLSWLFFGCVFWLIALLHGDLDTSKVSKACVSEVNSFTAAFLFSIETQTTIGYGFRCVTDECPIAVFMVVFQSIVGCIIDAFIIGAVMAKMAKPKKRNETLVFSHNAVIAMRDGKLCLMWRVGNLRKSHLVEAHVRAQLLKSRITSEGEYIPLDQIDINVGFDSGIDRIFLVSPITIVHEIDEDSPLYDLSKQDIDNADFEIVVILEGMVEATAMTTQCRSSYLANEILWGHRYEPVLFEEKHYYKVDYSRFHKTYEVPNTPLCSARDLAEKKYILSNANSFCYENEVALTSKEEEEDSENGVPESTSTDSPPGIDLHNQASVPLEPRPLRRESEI
HEK293 ctr: parental HEK293 activity in Kir2.1 inhibitor counter-screen; shares compounds with KCNQ2 pot; AID 2105; parental HEK293 cells, FluxOR thallium flux fluorescence; 0% = unstimulated blank wells; actives 19% (n = 2,300); FluxOR signal as % of negative control (100 = no effect), % at 10 µM;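 active = dye signal at least 3 control SD above or below untreated wells in both duplicates, raw fluorescence within 3, either direction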;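 also: percent is based on the flux ratio of peak minus minimum fluorescence over baseline F0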
CHO-K1 ctr: counter-screen for KCNQ2 potentiators: effect in parental CHO-K1 cells; activity increase over 3SD of controls, % at 10 µM; FluxOR thallium flux fluorescence; zero = vehicle mean+3SD, 100% = vehicle-minus-blank window; actives 43% (n = 1,200); shares compounds with KCNQ2 pot;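 active = signal rise of at least 3 SD above the untreated control mean, in both duplicate wells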;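 also: counter screen of KCNQ2 potentiator hits so any rise reflects channel-independent effects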
KCNQ1 sel pot: selectivity of KCNQ2 potentiators: effect on human KCNQ1; CHO KCNQ1 stable, FluxOR thallium flux fluorescence; beyond 3SD, as % of vehicle-control signal; shares compounds with KCNQ2 pot; activation over 3SD threshold, % at 10 µM; AID 2283; actives 28% (n = 1,200);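 active = fluorescence ratio rise of at least 3 SD of vehicle wells above their mean, in both replicate wells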;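 also: 0% = vehicle mean plus 3 SD and 100% = vehicle minus unstimulated blank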
KCNQ2 pot confirm: confirmation of rat KCNQ2 potassium channel potentiators; shares compounds with KCNQ2 pot; CHO-KCNQ2 cells, FluxOR thallium flux fluorescence; potentiation, less the hit threshold, % at 10 µM; actives 68% (n = 1,200);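 active = fluorescence ratio rising 3 SD or more over the vehicle control mean in both replicates, plus primary screen hit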;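 also: peak minus minimum thallium fluorescence divided by baseline after K/Tl stimulus; 0% = vehicle mean plus 3 SD and 100% = vehicle minus unstimulated blank difference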
Kir2-1 sel: tests whether KCNQ2 potentiators also affect mouse Kir2.1. shares compounds with KCNQ2 pot. HEK293 Kir2.1, FluxOR thallium flux fluorescence. activity over 3SD threshold, % at 10 µM. actives 2% (n = 1,200). AID 2345;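 active = fluorescence ratio rise of at least 3 SD above the vehicle-control mean, seen in both replicates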;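 also: 0% = vehicle mean plus 3 SD and 100% = vehicle minus no-stimulus blank window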
KCNQ2 W236L pot: rat KCNQ2 W236L mutant potentiation by KCNQ2 potentiators. shares compounds with KCNQ2 pot. CHO KCNQ2-W236L, automated patch clamp current. current increase over 3SD of negative controls (%), active compounds read high, % at 25 µM. actives 10% (n = 940). AID 2558;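 active = current increase at least 3 SD of the untreated controls above them in both duplicate recordings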
* hit, by the source's call; i = inactive; nt = not tested or not shown; ! = not active in a repeat.

SMILES	KCNQ2 block	KCNQ2 pot	Kir21 confirm	HEK293 ctr	others
O=C(NNC1=C(C(=O)C(F)(F)F)CCC1)c1ccc(Br)cc1	i	4.8	nt	nt
O=C(CSc1ccc(Cl)cc1)N1N=CCC1c1ccccc1 (centres undefined)	i	nt	66%*	i
Cc1ccc(C(=O)NCC(=O)NNC(=O)CN(C)S(=O)(=O)c2ccc(Cl)cc2)s1	i	nt	nt	nt
O=C(Cc1ccc(Cl)c(Cl)c1)NC1CCCCCC1	i	7.2*	i	i	CHO-K1 ctr=-1;KCNQ1 sel pot=0.5*;KCNQ2 pot confirm=0.8*;Kir2-1 sel=-33;KCNQ2 W236L pot=i
CC(=O)CSc1ncnc2sc3c(c12)CCC(C)C3 (centres undefined)	i	15*	i	455%*	CHO-K1 ctr=1.6*;KCNQ1 sel pot=-2;KCNQ2 pot confirm=93*;Kir2-1 sel=0;KCNQ2 W236L pot=i
CCCSc1nc2ccsc2c(=O)n1CC	i	0.2	nt	nt
Cc1nn(C(C)(C)C)c(OC(=O)c2ccc3c(c2)OCO3)c1Sc1ccccc1	i	nt	nt	nt
CCn1c(=O)c2c(nc(SCC(=O)Nc3ccccc3)n2C)n(C)c1=O	i	nt	nt	nt
Cc1ccc(C2C3=C(NCCN=C3c3ccccc3)C(=O)N2c2ccccc2)cc1 (centres undefined)	i	nt	i	i
CCCN(CCC)S(=O)(=O)c1ccc(C(=O)Nc2ccc(S(=O)(=O)Nc3nnc(CC)s3)cc2)cc1	i	0.77	nt	nt
COc1cc(CNc2ccc(C(=O)O)cc2)cc(Br)c1OCC(=O)NC(C)(C)C	i	nt	nt	nt
CCCCCCCCCCCCCCCC[N+](C)(C)CC	i	nt	52%*	i
CCOC(=O)c1c(NC(=O)c2ccco2)sc2c1CCCCC2	i	2.4	nt	nt
CN(C)c1ccc(C(=O)c2ccc(O)cc2O)cc1	i	0.06	i	i
CCOC(=O)NC(=O)C(/C=N/c1sccc1C(=O)OC)=C(\C)O	i	1.2	nt	nt
O=C(CC12CCC(CC1)C2)NCc1ccc2c(c1)OCO2	i	11*	i	i	CHO-K1 ctr=96*;KCNQ1 sel pot=-13;KCNQ2 pot confirm=44*;Kir2-1 sel=-26;KCNQ2 W236L pot=i
CCOC(=O)c1c(NC(=O)CCNCc2ccco2)sc2c1CCC2	i	nt	28%*	i
CCCCCN(C(=O)CCC(=O)OCC(=O)Nc1cccc(SC)c1)c1c(N)n(CCCC)c(=O)[nH]c1=O	i	0.01	nt	nt
Cc1cc(C)nc(SCC(=O)N2CCc3ccccc32)n1	i	nt	nt	nt
O=C(Nc1cc(C(F)(F)F)ccc1N1CCCC1)C1=COCCO1	i	nt	nt	nt
CCOC(=O)N/N=C(\C)c1ccccc1OC(F)F	i	nt	nt	nt
Cc1cc(C)c(S(=O)(=O)c2ccccc2Cl)c(=O)[nH]1	i	0.89	nt	nt
Cc1noc(C)c1CSCC(=O)N1CCN(c2ccc(F)cc2)CC1	i	nt	nt	nt
CCCN(C(=O)COC(=O)CCOc1ccccc1C)c1c(N)n(Cc2ccccc2)c(=O)[nH]c1=O	i	nt	nt	nt
COc1ccc(Cl)c(N2CCN(CCCNC(=O)Nc3ccc(C)cc3)CC2)c1	i	nt	70%*	i
Oc1c(CN2CCN(c3ccccn3)CC2)cc(Cl)c2cccnc12	i	11*	i	146%*	CHO-K1 ctr=4.1*;KCNQ1 sel pot=-5;KCNQ2 pot confirm=24*;Kir2-1 sel=-25;KCNQ2 W236L pot=i
c1ccc(-c2ccc(OCCCNC3CCCC3)cc2)cc1	i	nt	42%*	i
COc1ccc(C(=O)/C=C/c2cccc(OCc3ccccc3)c2)cc1CSCC(=O)O	i	nt	74%*	i

High-throughput results from PubChem BioAssay.
